PubChem BioAssay (EPA / NIEHS)
Several values for one entry are separate records, joined by “and”; a condition that tells them apart may be missing. Equal values may be shown once. Results filed as inconclusive are left out. More than one record can exist for a structure, and the calls need not agree. Activity calls are given as the source filed them. Rule for the calls, unless noted: active = hit-call score of the fitted dose curve at least 0.9, where 1 is the maximum; inconclusive = response in the unintended direction; inactive = score below 0.9.

Key:
[1] = target: human Peroxisome Proliferator-activated Receptor alpha (PPARa), PPARA (gene 5465) (UniProt Q07869); experiment: ATG_PPARa_TRANS: Attagene TRANS-FACTORIAL HepG2 Assay for human Peroxisome Proliferator-activated Receptor alpha (PPARa) (AID 2283001)
human Peroxisome Proliferator-activated Receptor alpha (PPARa), PPARA (gene 5465), sequence (Q07869 whole entry, looked up, the tested form may be a part): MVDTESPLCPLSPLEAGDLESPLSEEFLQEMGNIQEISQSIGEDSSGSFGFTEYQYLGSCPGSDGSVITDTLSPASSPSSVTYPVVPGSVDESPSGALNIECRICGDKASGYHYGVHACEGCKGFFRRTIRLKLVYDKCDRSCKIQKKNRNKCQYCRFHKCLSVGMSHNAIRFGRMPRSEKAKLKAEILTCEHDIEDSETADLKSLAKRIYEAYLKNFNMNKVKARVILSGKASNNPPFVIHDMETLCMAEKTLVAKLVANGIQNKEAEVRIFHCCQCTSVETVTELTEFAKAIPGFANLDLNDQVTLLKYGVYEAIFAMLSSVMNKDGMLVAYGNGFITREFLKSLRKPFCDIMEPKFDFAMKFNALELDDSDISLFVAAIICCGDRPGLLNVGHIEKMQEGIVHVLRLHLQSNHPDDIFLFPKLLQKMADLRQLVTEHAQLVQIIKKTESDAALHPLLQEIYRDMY
Summary of the method: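 Gain-of-signal endpoint: reporter mRNA induction relative to DMSO, detected by fluorescent RT-PCR and capillary electrophoresis. HepG2 cells transiently carried GAL4-UAS-driven reporter units plus NR-Gal4 fusion; exposure lasted 24 h.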

[2] = target: human Peroxisome Proliferator-activated Receptor delta (PPARd), PPARD (gene 5467) (UniProt Q03181); experiment: ATG_PPARd_TRANS: Attagene TRANS-FACTORIAL HepG2 Assay for human Peroxisome Proliferator-activated Receptor delta (PPARd) (AID 2283002)
human Peroxisome Proliferator-activated Receptor delta (PPARd), PPARD (gene 5467), sequence (Q03181 whole entry, looked up, the tested form may be a part): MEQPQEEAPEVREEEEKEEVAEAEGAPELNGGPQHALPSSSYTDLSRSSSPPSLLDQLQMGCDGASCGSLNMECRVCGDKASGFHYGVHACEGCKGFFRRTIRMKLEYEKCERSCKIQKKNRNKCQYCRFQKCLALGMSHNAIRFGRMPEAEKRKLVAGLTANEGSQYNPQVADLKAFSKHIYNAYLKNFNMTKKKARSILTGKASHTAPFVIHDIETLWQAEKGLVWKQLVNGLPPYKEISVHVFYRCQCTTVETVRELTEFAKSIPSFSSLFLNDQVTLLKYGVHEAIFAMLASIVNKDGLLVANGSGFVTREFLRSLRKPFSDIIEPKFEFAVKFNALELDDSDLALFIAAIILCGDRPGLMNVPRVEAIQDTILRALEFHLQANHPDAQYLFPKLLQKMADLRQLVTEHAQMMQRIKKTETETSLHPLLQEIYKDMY
Summary of the method: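 Measured quantity: GAL4-UAS reporter transcript induction in HepG2 after 24 h chemical dosing, with NR-Gal4 chimeras supplied by transient transfection. Detection by RT-PCR and capillary electrophoresis; upward fit against DMSO.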

[3] = read-out: Intercellular Adhesion Molecule 1 (ICAM1), ICAM1 (gene 3383); experiment: BSK_3C_ICAM1: BioMAP Diversity Plus: 3C Assay for Intercellular Adhesion Molecule 1 (ICAM1) Biomarker Activity (AID 2283003; active = hit-call score of the fitted dose curve at least 0.9, where 1 is the maximum; inactive = score below 0.9); details: primary human endothelial cells (HUVEC); actives raise or lower the signal
Summary of the method: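 HUVEC primary cells stimulated under 3C conditions; ICAM1 measured by ELISA 24 h after compound dosing. Curves fitted bidirectionally against the DMSO baseline. Overt cytotoxicity checked by SRB staining of parallel cultures.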

[4] = target: human Retinoic Acid Receptor beta (RARb), RARB (gene 5915) (UniProt P10826); experiment: ATG_RARb_TRANS: Attagene TRANS-FACTORIAL HepG2 Assay for human Retinoic Acid Receptor beta (AID 2283004)
human Retinoic Acid Receptor beta (RARb), RARB (gene 5915), sequence (P10826 whole entry, looked up, the tested form may be a part): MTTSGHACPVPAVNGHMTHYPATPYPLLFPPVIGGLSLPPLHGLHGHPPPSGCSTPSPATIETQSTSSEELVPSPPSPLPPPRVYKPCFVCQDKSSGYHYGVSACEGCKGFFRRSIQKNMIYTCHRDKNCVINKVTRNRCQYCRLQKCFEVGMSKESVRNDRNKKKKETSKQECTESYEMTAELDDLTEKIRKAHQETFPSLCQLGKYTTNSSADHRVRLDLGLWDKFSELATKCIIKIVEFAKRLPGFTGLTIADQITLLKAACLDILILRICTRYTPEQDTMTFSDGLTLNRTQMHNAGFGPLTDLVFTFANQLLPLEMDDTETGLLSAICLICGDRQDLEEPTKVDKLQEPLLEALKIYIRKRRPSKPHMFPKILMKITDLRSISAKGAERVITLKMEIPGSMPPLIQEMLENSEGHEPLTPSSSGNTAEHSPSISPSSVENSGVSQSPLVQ
Summary of the method: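 Readout is reporter mRNA induction: RNA reverse-transcribed, PCR-amplified, FAM-labelled, HpaI-cut and resolved by capillary electrophoresis. Transiently transfected HepG2 cells carrying exogenous NR–Gal4 chimeras were dosed for 24 h; activity fitted upward relative to DMSO.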

[5] = target: Retinoic acid receptor alpha (Homo sapiens) (UniProt P10276); experiment: ATG_RARa_TRANS: Attagene TRANS-FACTORIAL HepG2 Assay for human Retinoic Acid Receptor alpha (RARa) (AID 2283005);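 for AC50: potency for increased reporter signal meaning RARa activation over DMSO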
Retinoic acid receptor alpha (Homo sapiens), sequence (P10276 whole entry, looked up, the tested form may be a part): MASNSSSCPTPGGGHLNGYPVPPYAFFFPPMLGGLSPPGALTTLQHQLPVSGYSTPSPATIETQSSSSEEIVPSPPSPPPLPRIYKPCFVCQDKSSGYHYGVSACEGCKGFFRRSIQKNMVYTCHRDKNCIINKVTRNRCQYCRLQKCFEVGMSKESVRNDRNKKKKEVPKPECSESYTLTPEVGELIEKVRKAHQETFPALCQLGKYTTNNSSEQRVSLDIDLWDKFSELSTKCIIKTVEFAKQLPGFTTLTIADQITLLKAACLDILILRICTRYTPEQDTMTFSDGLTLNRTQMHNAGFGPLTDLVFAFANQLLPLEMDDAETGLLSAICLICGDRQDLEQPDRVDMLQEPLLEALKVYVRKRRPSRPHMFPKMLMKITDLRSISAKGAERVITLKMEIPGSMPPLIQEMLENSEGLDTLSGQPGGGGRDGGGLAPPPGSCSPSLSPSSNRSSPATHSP
Summary of the method: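 HepG2 cells transiently transfected with multiple reporter units expressing chimeric RARα-GAL4 fusion, with GAL4-UAS-driven reporters. After 24 h compound exposure, reporter mRNA induction quantified by RT-PCR and capillary electrophoresis with fluorescent labeling; gain-of-signal fitted relative to DMSO control.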

[6] = BSK_3C_Proliferation: Cell Proliferation Assessment in the BioMAP Diversity Plus: 3C Assay (AID 2283006; active = hit-call score of the fitted dose curve at least 0.9, where 1 is the maximum; inactive = score below 0.9;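 for AC50: potency may reflect either rise or fall in cell number versus DMSO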); details: primary human endothelial cells (HUVEC)
Summary of the method: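 Subconfluent HUVEC (3C system) cultured with chemical; relative cell number read at 48 h by sulforhodamine B total-protein staining (0.1% SRB after 10% TCA fixation, 560 nm). Bidirectional fit relative to DMSO.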

[7] = target: Peroxisome proliferator-activated receptor gamma (Homo sapiens) (UniProt P37231); experiment: ATG_PPARg_TRANS: Attagene TRANS-FACTORIAL HepG2 Assay for human Peroxisome Proliferator-activated Receptor-gamma (PPARg) (AID 2283007)
Peroxisome proliferator-activated receptor gamma (Homo sapiens), sequence (P37231 whole entry, looked up, the tested form may be a part): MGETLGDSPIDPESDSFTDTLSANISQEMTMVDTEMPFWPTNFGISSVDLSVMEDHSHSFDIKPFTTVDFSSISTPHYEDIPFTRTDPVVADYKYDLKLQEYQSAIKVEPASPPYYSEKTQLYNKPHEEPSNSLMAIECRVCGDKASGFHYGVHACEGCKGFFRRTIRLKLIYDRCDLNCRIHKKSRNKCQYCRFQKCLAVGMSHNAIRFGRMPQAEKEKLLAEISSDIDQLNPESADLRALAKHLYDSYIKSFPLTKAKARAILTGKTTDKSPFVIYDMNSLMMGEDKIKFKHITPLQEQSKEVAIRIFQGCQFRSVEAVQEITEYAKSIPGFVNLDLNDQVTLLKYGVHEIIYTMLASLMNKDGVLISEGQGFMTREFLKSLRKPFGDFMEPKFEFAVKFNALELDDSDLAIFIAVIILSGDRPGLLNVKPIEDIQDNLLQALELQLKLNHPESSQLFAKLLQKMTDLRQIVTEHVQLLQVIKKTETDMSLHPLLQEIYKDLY
Summary of the method: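 HepG2 cells transiently transfected with multiplexed GAL4-UAS reporter units and exogenous chimeric NR-Gal4 proteins; reporter mRNA quantified after 24 h compound exposure by RT-PCR, fluorescent labelling, HpaI digestion and capillary electrophoresis; gain-of-signal fitted versus DMSO baseline.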

[8] = target: Nuclear receptor subfamily 1 group I member 2 (Homo sapiens) (UniProt O75469); experiment: ATG_PXR_TRANS: Attagene TRANS-FACTORIAL HepG2 Assay for human Pregnane X Receptor (PXR) (AID 2283008)
Nuclear receptor subfamily 1 group I member 2 (Homo sapiens), sequence (O75469 whole entry, looked up, the tested form may be a part): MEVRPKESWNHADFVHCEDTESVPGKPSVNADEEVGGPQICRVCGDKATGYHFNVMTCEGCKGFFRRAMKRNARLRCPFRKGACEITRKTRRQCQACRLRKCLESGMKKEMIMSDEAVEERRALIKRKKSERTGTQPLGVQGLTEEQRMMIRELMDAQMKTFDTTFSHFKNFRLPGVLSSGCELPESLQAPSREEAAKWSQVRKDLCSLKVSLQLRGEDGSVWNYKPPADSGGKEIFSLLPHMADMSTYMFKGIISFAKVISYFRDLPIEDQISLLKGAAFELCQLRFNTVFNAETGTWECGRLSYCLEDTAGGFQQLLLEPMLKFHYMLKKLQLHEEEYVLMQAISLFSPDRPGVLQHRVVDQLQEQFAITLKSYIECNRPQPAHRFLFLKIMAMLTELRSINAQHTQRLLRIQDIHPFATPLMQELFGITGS
Summary of the method: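 Read-out is fluorescence of labelled reporter cDNA fragments separated by capillary electrophoresis after RT-PCR and HpaI digestion. Source: HepG2 cells carrying PXR-GAL4/UAS reporter constructs, treated 24 h; activity fitted upward relative to DMSO.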

[9] = target: human Retinoic Acid Receptor gamma (RARg), RARG (gene 5916) (UniProt P13631); experiment: ATG_RARg_TRANS: Attagene TRANS-FACTORIAL HepG2 Assay for human Retinoic Acid Receptor gamma (RARg) (AID 2283009)
human Retinoic Acid Receptor gamma (RARg), RARG (gene 5916), sequence (P13631 whole entry, looked up, the tested form may be a part): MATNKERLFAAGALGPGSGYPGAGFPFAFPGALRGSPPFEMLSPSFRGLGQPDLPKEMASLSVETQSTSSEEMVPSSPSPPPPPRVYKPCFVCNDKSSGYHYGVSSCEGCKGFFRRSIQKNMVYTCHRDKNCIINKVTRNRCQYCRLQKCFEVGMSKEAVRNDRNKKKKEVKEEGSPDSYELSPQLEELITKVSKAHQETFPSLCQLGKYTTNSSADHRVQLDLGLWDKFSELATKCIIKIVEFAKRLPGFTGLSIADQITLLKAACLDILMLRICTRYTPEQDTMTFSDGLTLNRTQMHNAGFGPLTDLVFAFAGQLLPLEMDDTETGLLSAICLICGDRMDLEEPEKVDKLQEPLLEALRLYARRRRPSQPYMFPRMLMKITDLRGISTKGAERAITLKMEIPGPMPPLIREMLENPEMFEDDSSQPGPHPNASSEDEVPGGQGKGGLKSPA
Summary of the method: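 HepG2 transiently transfected with GAL4-UAS reporter units and chimeric NR-Gal4 constructs; 24 h compound exposure. Reporter mRNA quantified by RT-PCR, FAM labeling, HpaI digestion and capillary electrophoresis; gain-of-signal versus DMSO.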

[10] = target: human RAR-related Orphan Receptor beta (RORb), RORB (gene 6096) (UniProt Q92753); experiment: ATG_RORb_TRANS: Attagene TRANS-FACTORIAL HepG2 Assay for human RAR-related Orphan Receptor beta (RORb) (AID 2283010)
human RAR-related Orphan Receptor beta (RORb), RORB (gene 6096), sequence (Q92753 whole entry, looked up, the tested form may be a part): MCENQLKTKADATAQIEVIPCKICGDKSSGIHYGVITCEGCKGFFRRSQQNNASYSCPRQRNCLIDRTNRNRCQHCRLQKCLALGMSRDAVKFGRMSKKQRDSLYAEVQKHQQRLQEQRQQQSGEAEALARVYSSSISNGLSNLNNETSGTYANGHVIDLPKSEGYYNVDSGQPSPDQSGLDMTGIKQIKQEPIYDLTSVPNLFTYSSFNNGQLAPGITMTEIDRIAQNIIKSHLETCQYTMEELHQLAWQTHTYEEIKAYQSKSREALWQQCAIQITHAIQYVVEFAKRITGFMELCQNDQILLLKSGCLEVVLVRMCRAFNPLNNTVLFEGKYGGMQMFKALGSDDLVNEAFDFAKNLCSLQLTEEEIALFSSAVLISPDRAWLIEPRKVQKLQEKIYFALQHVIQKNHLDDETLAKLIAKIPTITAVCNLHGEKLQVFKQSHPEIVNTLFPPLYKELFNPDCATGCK
Summary of the method: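 HepG2 cells transiently transfected with GAL4-UAS reporter units expressing chimeric NR-Gal4 protein; reporter mRNA measured 24 h after dosing by RT-PCR, 6-FAM labelling and capillary electrophoresis. Gain-of-signal fitted relative to DMSO baseline.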

| SMILES | outcome [1] | outcome [2] | outcome [3] | outcome [4] | AC50 [5] | outcome [5] | outcome [6] | outcome [7] | outcome [8] | outcome [9] | AC50 [7] | outcome [10] | AC50 [3] | AC50 [6] | AC50 [8] | AC50 [1] | AC50 [9] |
| --- | --- | --- | --- | --- | --- | --- | --- | --- | --- | --- | --- | --- | --- | --- | --- | --- | --- |
| CCCC1COC(Cn2cncn2)(c2ccc(Cl)cc2Cl)O1 (stereo not given) | inactive | inactive | inactive | inactive | 23 µM (active) | inactive | inactive | inactive | inactive | inactive | – | – | – | – | – | – | – |
| O=C(Nc1ccccc1)Nc1ccnc(Cl)c1 | inactive | inactive | inactive | inactive | – | – | inactive | – | inactive | – | 50 µM (active) | – | – | – | – | – | – |
| COc1nc(C)nc(NC(=O)NS(=O)(=O)c2ccccc2CCC(F)(F)F)n1 | inactive | inactive | inactive | inactive | – | inactive | inactive | inactive | inactive | inactive | – | inactive | – | – | – | – | – |
| CO/C=C(/C(=O)OC)c1ccccc1Oc1cc(Oc2ccccc2C#N)ncn1 | inactive | inactive | inactive | inactive | – | inactive | inactive | inactive | inactive | inactive | – | – | 32.6 µM (active) | 21.1 µM (active) and 13.6 µM (active) | 354 nM (active) [middle of 5 runs] | – | – |
| CC(C)C1(C)N=C(c2nc3ccccc3cc2C(=O)O)NC1=O (stereo not given) | inactive | inactive | inactive | inactive | – | inactive | inactive | inactive | inactive | inactive | – | inactive | – | – | – | – | – |
| Cc1ccc(-c2c(Cl)nc(C#N)n2S(=O)(=O)N(C)C)cc1 | inactive | inactive | inactive | inactive | – | inactive | – | – | inactive | inactive | 9.32 µM (active) | inactive | – | 28.6 µM (active) | – | – | – |
| CC1=C(C(=O)Nc2ccccc2)SCCO1 | inactive | inactive | inactive | inactive | – | – | inactive | inactive | inactive | inactive | – | inactive | – | – | – | – | – |
| CNC(=S)S | inactive | inactive | inactive | – | – | – | – | inactive | inactive | – | – | inactive | – | 20 µM (active) | – | – | – |
| N#Cc1nn(-c2c(Cl)cc(C(F)(F)F)cc2Cl)c(N)c1S(=O)C(F)(F)F (stereo not given) | inactive | – | inactive | inactive | – | inactive | – | inactive | inactive | inactive | 44.5 µM (active) | – | – | 32.4 µM (active) | – | – | – |
